Bioassay records as filed in PubChem.
This is a sample that favours compounds with a hit; in the whole collection about 17% have one here.
HT1080 IDH1KD tx = toxicity to HT-1080 IDH1 knockdown cells (counter line); actives 2% (n = 360,000); HT-1080 IDH1 knockdown viability, ATP luminescence, 48 h; Potency, µM (doses to about 46.1 µM), inactives show at the highest dose activity, negative = toxicity, usual class: cytotoxic;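 note: 0% = DMSO wells and -100% = cell-free medium wells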
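After a 2 h attachment period, IDH1KD HT-1080 cells took pin-transferred compound for 48 h at 37 °C; ATP-based luminescence after 10 min room-temperature reagent incubation reported viability.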
HT1080-NT tox = kills 2HG-producing HT-1080-NT fibrosarcoma cells. HT-1080-NT fibrosarcoma viability, CellTiter-Glo ATP luminescence, 48 h. Potency, µM (titrated, usually from 46.1 µM), inactives show at the highest dose activity, negative = less viability, most hits filed as cytotoxic. actives 1.6% (n = 360,000);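 note: NT is the 2HG producing partner of a matched IDH1 knockdown line; 0% = DMSO-treated cells and -100% = media-only wells without cells; nearly all actives have a fitted effect of over 55% in size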
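Read-out is CellTiter-Glo luminescence after 10 minutes at room temperature, following 48 hours' compound treatment of HT-1080-NT cells (750 cells/well, RPMI, 5% FBS, 37 degrees C).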
HepG2 tox = counter-screen for TGF-b inhibitors: cytotoxicity in HepG2 cells. HepG2 CAGA-GFP viability, ATP luminescence, 18 h. Potency, µM (doses to about 46.1 µM), for inactives: at the top dose activity change, negative = cytotoxicity, most hits filed as cytotoxic. actives 0.76% (n = 410,000). AID 588856
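HepG2 CAGA-GFP cells (1000/well, DMEM with 1% FBS) received compound, then TGF-beta at 500 pg/mL final, and were incubated 18 hours at 37 degrees C. Viability was read by CellTiter-Glo luminescence. Media-only wells were set as complete cell-killing and DMSO as no toxicity.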
TDP1 cell noCPT = qHTS for Inhibitors of human tyrosyl-DNA phosphodiesterase 1 (TDP1): qHTS in cells in absence of CPT; DT40 Tdp1-/- hTDP1 cells, no CPT, ATP luminescence, 48 h; Potency, µM (titrated, usually from 46.2 µM), inactives show top-dose activity change, negative = growth inhibition, most hits filed as inhibitors; actives 15% (n = 420,000); AID 686978, 2013; note: % is set by controls: 0 for no effect and ±100 for the full control effect; nearly all actives have a fitted effect of over 55% in size
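Cells were dispensed at 400 per well, compounds added by pin tool, plates incubated ≥48 hr at 37 °C, then CellTiter-Glo added for 30 min at room temperature before luminescence reading. Line: DT40 Tdp1-/- complemented with hTDP1; camptothecin omitted.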
TDP1 cell CPT = growth inhibition of DT40 Tdp1-/-;hTDP1 cells with camptothecin (screen for TDP1 inhibitors); chicken DT40 Tdp1-/-;hTDP1 cells + 20 nM CPT, ATP luminescence, 48 h; Potency, µM (doses to about 46.2 µM), for inactives: at the top dose activity change, negative = growth inhibition, hits mostly inhibitors; actives 12% (n = 420,000); note: % is set by controls: 0 for no effect and ±100 for the full control effect; nearly all actives have a fitted effect of over 55% in size
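Chicken DT40 Tdp1-/- cells complemented with human TDP1, 400 cells/well, exposed to compounds plus 20 nM camptothecin for at least 48 h at 37 C; viability read as ATP content by CellTiter-Glo luminescence.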
TGFb inhibitor = TGF-b pathway inhibition; HepG2 CAGA-GFP TGF-b/SMAD3 reporter, GFP fluorescence, 18 h; TGF-beta stimulated, 500 pg/mL final; Potency, µM (series often up to 46.1 µM), for inactives: top-dose activity, negative = inhibition, hits mostly inhibitors; actives 1.2% (n = 410,000); note: % is set by controls: 0 for no effect and ±100 for the full control effect; nearly all actives have a fitted effect of over 65% in size
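Cell-based qHTS in HEPG2 carrying a CAGA-GFP Smad reporter; compounds added before 500 pg/mL final TGF-beta, 18 h incubation at 37 degrees C, GFP fluorescence quantified per cell by imaging cytometry.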
* = called active by the depositor; ? = inconclusive; . = no result given; [ ] = another dose, or the depositor's remark. Calls come from the whole dose curve; as a rule, active = well fitted curve in the direction sought with a large enough effect; inconclusive = small, poorly fitted or top-dose-only effect, or another doubt; inactive = no such curve, though single readings can be large; an effect the other way counts as inactive or inconclusive. Potency is the fitted concentration of half-maximal effect.

SMILES	HT1080 IDH1KD tx	HT1080-NT tox	HepG2 tox	TDP1 cell noCPT	TDP1 cell CPT	TGFb inhibitor
COC(=O)C1=C(C)N(Cc2ccccc2)C(=O)N[C@H]1c1ccccc1	2%	3%	-18%	-21%	?	-17%
COc1ccc(NC(=O)C2CCCO2)cc1 (stereo not drawn)	-7%	-3%	11%	18%	2%	-5%
O=C(Nc1cccc(Cl)c1)c1cc(S(=O)(=O)N2CCOCC2)cs1	1%	-24%	-5%	-26%	?	-6%
CCOC(=O)C1=C[C@@H](C)N(S(=O)(=O)c2ccc(C)cc2)[C@H]1c1ccccc1	-7%	-3%	-16%	?	?	?
CN(C(=O)c1ccc(NC(=O)Cc2ccc(NC(=O)C3CCCN(C(=O)CCc4ccccc4)C3)cc2)cc1)C1CC1 (stereo not drawn)	-20%	-2%	-16%	13µM*	?	-31%
CCC(=O)Nc1nc(C)c(-c2csc(Nc3ccc(C(=O)O)cc3)n2)s1	9%	3%	-20%	-26%	-1%	12%
Cc1ccc2[nH]nc(C(=O)N3CCCC(C(=O)c4ccc(Cl)cc4)C3)c2c1 (stereo not drawn)	-18%	-9%	-16%	16µM*	?	?
COc1cc(OC)cc(C(C(=O)NCc2ccccc2)N(Cc2ccco2)C(=O)c2ccno2)c1 (stereo not drawn)	-5%	-2%	-26%	23µM*	?	3%
COc1ccc(C(=O)Nc2ccc3oc(-c4ccc5ccccc5c4)nc3c2)cc1Br	.	.	-16%	18µM*	18µM*	-20%
COC(=O)c1cc(OC)c(OC)cc1NC(=O)CCc1ccc(C)o1	14%	13%	7%	?	?	-5%
S=C(NCc1ccco1)Nc1ccccn1	-2%	-5%	0%	?	-12%	-20%
Cc1cnc(SCCN2CCOCC2)nc1C1CCCN(C(=O)c2cccc3c(C)c(C)[nH]c23)C1 (stereo not drawn)	.	.	.	16µM*	0%[9.04 µM]	.
COC(=O)N1CCc2c(sc(NC(=O)C3=COCCO3)c2C#N)C1	3.7µM*	4.6µM*	-11%	0.92µM*	1.3µM*	3%
COc1ccc(-c2nn3c(-c4cc(-c5ccccc5)n[nH]4)nnc3s2)cc1	.	.	-14%	2.8µM*	3.5µM*	-7%
Cc1cc(C(=O)NCCC2=CCCCC2)c(C)o1	?	5%[9.24 µM]	-6%	18µM*	?	7%
COCCNC(=O)c1cc2c(c(-c3cccc(-c4cccc(OC)c4)c3)n1)[C@H](CCO)N(S(=O)C(C)(C)C)C2 (stereo partly drawn)	1%	-3%	-2%	?	?	-12%
Cc1nc(N)nc(N)c1CCCc1ccc(Cl)c(Cl)c1	1.2µM*	8.2µM*	-194%	2.6µM*	10µM*	?
C[C@@H]1CN([C@H](C)CO)S(=O)(=O)c2ccc(Br)cc2O[C@@H]1CN(C)C(=O)Nc1ccc(C(F)(F)F)cc1	?	?	-39%	?	21µM*	?
Nc1ccc2c(c1)C(=O)c1cc(N)c(Cl)cc1-2	-20%	?	-6%	-19%	2%	0%
Cc1cccc(OCCC(=O)Nc2c(C)n(C)n(-c3ccccc3)c2=O)c1	2%	0%	1%	-3%	-4%	1%
CC(C)(C)c1ccc(Cn2cnc3c(cnn3C(C)(C)C)c2=O)cc1	.	.	-18%	.	.	7%
OC(CN1C=CCc2ccccc21)c1ccc(Cl)cc1Cl (stereo not drawn)	.	.	-17%	?	?	0%
O=C(CN(C(=O)CCC(=O)Nc1nccs1)c1ccc(F)cc1)NCc1ccccc1	-1%	0%	2%	?	-5%	-4%
COc1ccc(C(=O)Nc2nnc(SCc3cc(=O)c4cccc(F)c4[nH]3)s2)cc1	.	.	-32%	?	?	-7%
CC(C)(C)NC(=O)C(CCc1ccccc1)n1c(=O)c(-c2cc3ccccc3[nH]2)nc2ccccc21 (stereo not drawn)	?	?	.	13µM*	15µM*	.
SMILES	HT1080 IDH1KD tx	HT1080-NT tox	HepG2 tox	TDP1 cell noCPT	TDP1 cell CPT	TGFb inhibitor
COc1cccc(C2=CC(c3ccccc3F)n3ncc(C(=O)Nc4ccc(C)cc4)c3N2)c1 (stereo not drawn)	.	.	-7%	16µM*	?	-6%
O=C(NCCc1ccc(C(F)(F)F)cc1)C1CC(=O)N(c2ccc3c(c2)OCCO3)C1 (stereo not drawn)	-15%	-2%[9.24 µM]	-14%	21µM*	?	-11%
COCCCNC(=O)CSc1nc2cc3c(cc2c(=O)n1CCCCCC(=O)NCCc1ccc(OC)c(OC)c1)OCO3	.	.	1%	-10%	12%	5%
Cc1ccc2oc(=O)c(-c3ccc(O)cc3)c(C)c2c1	1%	-1%	-14%	?	?	-18%
CCN(CC)S(=O)(=O)c1ccc2c(c1)N(CC(=O)Nc1c(C)cccc1C)C(=O)CO2	.	.	-6%	-3%	2%	.
COc1ccc(C(O)c2cnc(C)n2Cc2ccccc2)cc1 (stereo not drawn)	0%	0%	6%	18µM*	?	12%
COc1ccc(CN2CCN(Cc3ccc(Br)cc3)CC2)c(OC)c1OC	-14%	-15%	-24%	16µM*	?	?
Fc1ccccc1-c1cc2ccccc2cn1	5%	3%	-5%	8%	7%	?
COc1cccc(N2CCN(C(=O)c3ccc(CS(=O)c4cccc(Cl)c4)o3)CC2)c1 (stereo not drawn)	.	.	-2%	0.52µM*	0.52µM*	?
CCOc1ccc(/C=N/NC(=O)c2cc3c(OC)cc(OC)cc3[nH]2)cc1OC	?	?	-35%	16µM*	13µM*	4%
Cc1ccc(CN2C(=O)CCC2(C)c2nnnn2Cc2ccccc2)cc1 (stereo not drawn)	7%	8%	.	-15%	-12%	.
NS(=O)(=O)c1ccc(NC(=O)CSc2n[nH]c(=O)n2C2CC2)cc1	3%	14%	1%	23%	-15%	1%
